Here are results for 96 compounds from PubChem BioAssay AID2315 (National Center for Advancing Translational Sciences (NCATS), 2010).

Among all 290,000 compounds or so, about 27,000 (9.3%) were called active. This is one part of a sample in which actives are shown more often than they occur. Rule as the data show it: active = inhibition mostly above about 28% (no sharp cut-off); inactive = mostly below about 43%. Where a SMILES comes first, the peptide text is derived from it. [ ]: non-standard residue; d: D form. The star is where a group is joined. ξ: configuration not given here. Cbz = O=C(OCc1ccccc1)*; ξL = CC(C)CC(N)C(=O)O; ξP = O=C(O)C1CCCN1

As usually defined, the inhibition is the change of the read-out against control, counted positive when it falls.

This assay in a line: A qHTS for Small Molecule Inhibitors of Shiga Toxin. Also: 0% is about no effect. Conditions: Vero cells, Shiga toxin protein synthesis inhibition reporter; at 38.7 µM, stronger effect = higher value. In general terms: Quantitative high-throughput screening tests each substance at several concentrations.
With `CC(C)c1nc(CNC(=O)CC2C(=O)NCCN2Cc2cccc(F)c2F)cs1` (stereo unspecified), the inhibition is -5.01% (inactive). Next, `CC(=O)c1cc(CN2CCC(n3nccc3NC(=O)c3ccccc3Cl)CC2)cs1`: -20.5% (inactive); `CCc1ccc2nc3sc(C(=O)Nc4nnc(CC)s4)c(N)c3cc2c1`: 48.9% (active). The same measure for `COc1cccc(NC(=O)c2ccc(Cn3cc([N+](=O)[O-])cn3)o2)c1`: 12.9% (inactive); for `CCOC(=O)c1cnc(SCc2nc(N)nc(Nc3ccc(OC)cc3)n2)nc1N`: 19.9% (inactive); for `Cc1noc(C)c1COc1cccc(C(=O)Nc2cccnc2)c1`: -6.89% (inactive). Next, `COc1cc(CNCc2ccc(OC)c3ccccc23)cc(OC)c1OC`: -2.52% (inactive); `CC(C)NC(=O)N1CCN(c2ccncc2S(=O)(=O)N2CCCCC2)CC1`: -38.7% (inactive); `COc1ccc(CCNC(=O)CS(=O)(=O)Cc2nc(-c3ccc(C)cc3)oc2C)cc1OC`: 3.34% (inactive).

Regarding `CCSc1nc(O)c(C(c2cccc(OC)c2)c2c(O)nc(SCC)[nH]c2=O)c(=O)[nH]1`, the inhibition is 19.1% (inactive). The same measure for `CCS(=O)(=O)c1cc([N+](=O)[O-])c(Sc2ccccc2N)s1`: 101% (active).

Take `CCc1ccccc1NC(=O)c1cc(-c2ccc3c(c2)OCO3)on1`: the inhibition was 25.8% (inactive). The same measure for `Cc1cc(S(=O)(=O)N2CCOCC2)ccc1OCC(=O)Nc1cccc(C(F)(F)F)c1`: -13.1% (inactive). Next, `O=C(CCc1c[nH]c2ccccc12)NCCOc1ccccc1`: 44.8% (inactive); `O=C(NNC(=S)NC1CC2CCC1C2)c1ccc(Cl)cc1` (stereo unspecified): 12.4% (inactive); `CCn1cc(C(=O)N[C@@H](C)C(=O)NCCO)c(=O)c2cc3c(cc21)OCO3`: -6.09% (inactive). The same measure for `CC(C)=CCN1CCN(CCCc2ccccc2)CC1CCO` (stereo unspecified): -4.24% (inactive); for `COc1cc2ccccc2cc1C(=O)Nc1ccccc1C`: 32.5% (active); for `COc1ccc(Oc2coc3cc(OC(=O)c4cncc(Br)c4)ccc3c2=O)cc1`: 31.4% (inactive).

`Cc1ccccc1C1=NC(C(F)(F)F)(C(F)(F)F)c2c(n(-c3ccc(F)cc3)c(=O)[nH]c2=O)N1`: the inhibition is 2.62% (inactive). As for `Cc1cc2[nH]ncc2cc1NC(=S)NC(=O)c1ccccc1`, the inhibition is 34.9% (active). For the compound `NC(=O)N1CCc2ccccc21`, the inhibition is -9.66% (inactive). Next, `Brc1ccc(Nc2c3c(nc4ncnn24)CCC3)cc1`: -2.6% (inactive). Next, `COc1ccc(Cl)cc1C(=O)NNC(=S)NC1CCCC1`: -7.04% (inactive). Next, `c1ccc2[nH]c(-c3nc4ccccc4[nH]3)nc2c1`: 107% (active). Turning to `O=C(N/N=C/c1ccc(Cl)c(Cl)c1)c1ccc2nc[nH]c2c1`, the inhibition is 23.8% (inactive). As to `CCOC(=O)C1CCN(S(=O)(=O)c2ccc3c(c2)N(C(C)=O)CCO3)CC1`, the inhibition was 15.1% (inactive). Take `C=CCNC(=S)/N=c1/ccccn1Cc1ccccc1`: the inhibition is 2.67% (inactive). Next, `COc1cccc(-n2c(=S)sc3c(=O)n(-c4ccccc4C)c(SCC(=O)O)nc32)c1`: 20.4% (inactive). The same measure for `Cc1ccc(Oc2nc(-c3ccccn3)nc3ccccc23)cc1`: 57.7% (active). Next, `Cc1ccc(NC(=O)COc2ccc(/C=N\NC(=O)c3cccnc3)cc2)cc1C`: 11.2% (inactive).

`COc1ccc(NC(=O)N2CCCC2C(=O)NCc2ccccc2Cl)cc1` (stereo unspecified): the inhibition is -3.06% (inactive).

For the compound `O=C(Nc1ccccc1)c1ccco1`, the inhibition is 19.7% (inactive). Next, `C[n+]1cc(-c2ccccc2)oc1-c1ccccc1`: 88.6% (active); `OC(CNCC1CCCO1)Cn1c2ccc(Br)cc2c2cc(Br)ccc21` (stereo unspecified): -17.6% (inactive). Next, `Cc1ccc(NS(=O)(=O)c2cn(C)c(=O)n(C)c2=O)c(C)c1`: 3.31% (inactive); `Cc1ccc(C)c(NC(CC(=O)c2ccccc2)C(=O)OCC(=O)c2cccs2)c1` (stereo unspecified): -2.14% (inactive); `CCCCNC(=O)CN1C(=O)NC(Cc2ccccc2)(Cc2ccccc2)C1=O`: 2.69% (inactive).

For the compound `CC(=O)C1=C(C)NC(=O)NC1c1ccc2c(c1)OCO2` (stereo unspecified), the inhibition is 2.18% (inactive).

In the case of `O=C(N/N=C/c1cccc(Br)c1)c1ccc(N2CCCC2=O)cc1`, the inhibition is 18.7% (inactive). The same measure for `CC(=O)c1cccc(NC(=O)c2ccncc2)c1`: -0.119% (inactive); for `CCOCCCNc1c(CC)c(C)c(C#N)c2nc3ccccc3n12`: -5.72% (inactive); for `CCOC(=O)C1(Cc2cccc(OC)c2)CCCN(C(=O)CCSC)C1` (stereo unspecified): 81.2% (active). `COc1ccc(C(C(=O)NC2CCCCC2)N(C(=O)c2snc(C(N)=O)c2N)c2ccccc2OC)cc1` (stereo unspecified): the inhibition is -17.5% (inactive). Next, `O=C(NCCCN1CCOCC1)c1cc2c(s1)CCC2`: 33% (inactive).

With `CC(=O)NC(=S)Nc1ccc(NC(=S)NC(=O)c2ccc([N+](=O)[O-])cc2)cc1`, the inhibition is -11.1% (inactive).

For `O=Cc1c(NCCc2cccc(F)c2)c2ccccc2[nH]c1=O`, the inhibition was -25% (inactive). The same measure for `COc1ccc(CC(=O)Nc2nc(-c3ccc(F)c(F)c3)cs2)cc1OC`: -2.51% (inactive); for `O=C(c1cccs1)N1CCN(C(=O)N2CCOCC2)CC1`: -6.78% (inactive). The same measure for `COc1ccccc1Nc1ncnc2c1oc1ccccc12`: 53.4% (active). The same measure for `Cc1cccc(C(=O)NCCCN2CCCC2=O)c1`: -5.25% (inactive). For `COc1ccccc1NC(=O)C1=C(C)NC(=O)NC1c1ccc(C)s1` (stereo unspecified), the inhibition was 1.28% (inactive). For `COc1ccc(-n2cnc3cc(C(=O)NC4CCCC4)ccc32)cc1`, the inhibition is -10.6% (inactive). Next, `Cc1cc2cc(CNC(=O)c3ccc(S(=O)(=O)N4CCOCC4)cc3)ccc2[nH]1`: -6.18% (inactive).

Turning to `Cc1nn(-c2ccccc2)c(-n2cccc2)c1C(=O)O`, the inhibition is -10.5% (inactive). Next, `COc1cccc(CNC(=O)C2CCCN(c3ncnc4c3nc3n4CCCCC3)C2)c1` (stereo unspecified): -3.2% (inactive); `COc1ccccc1-n1c(SCC(=O)Nc2cccc(C(=O)O)c2)nnc1-c1ccccc1O`: 6.46% (inactive). The same measure for `COc1ccc(Br)cc1C(=O)NC(=S)Nc1cc(-c2nc3ccccc3[nH]2)ccc1C`: 0% (active). Next, `O=c1[nH]c(SCc2ccccc2)nnc1-c1ccccc1`: 36.4% (active); `Cc1cc(NC(=O)Nc2ccccc2[N+](=O)[O-])no1`: 28.7% (inactive). As to `Nc1nonc1-n1nnc(C(=O)N/N=C/C2CCCCC2)c1-c1ccccc1`, the inhibition was -3.16% (inactive). Regarding `COC(=O)C1(CCSC)NC(c2ccc(OC)cc2OC)C2C(=O)N(c3cccc(C(C)=O)c3)C(=O)C21` (stereo unspecified), the inhibition is -5.19% (inactive). For the compound `CC(C)CC(NC(=O)C1CCCN1C(=O)[C@@H](C)NC(=O)OCc1ccccc1)C(=O)NCC(N)=O` (stereo partly specified) (Cbz-[dA][ξP][ξL]G-NH2), the inhibition was -3.42% (inactive). Next, `NC(=O)C1CCN(C(=O)/C(=C/c2ccco2)NC(=O)c2ccccc2)CC1`: -19% (inactive); `COc1cc(Nc2nc3ccc(Cl)cc3n3cnnc23)cc(OC)c1OC`: -9.44% (inactive). Next, `O=C(O)c1ccc(/C=C2/SC(=S)N(c3cccc(C(F)(F)F)c3)C2=O)cc1`: -0.926% (inactive). In the case of `CCC(=O)Nc1ccc(C(=O)NNC(=O)c2ccc(Cl)cc2)cc1`, the inhibition was 21.7% (inactive). The same measure for `O=C(CN1CCSCC1)N/N=C/c1ccc(Cl)cc1`: 29.2% (inactive); for `CCCc1cc(=O)[nH]c(SCC(=O)c2cc(C)n(CCC)c2C)n1`: -17.8% (inactive); for `COc1ccc(C(=O)N(C)CC(O)c2ccccc2)cc1OC1CCN(C(C)=O)CC1` (stereo unspecified): -21% (inactive).

As for `Cc1cc(Cl)c2oc(C(=O)N3CCC(O)(c4ccccc4)CC3)c(C)c2c1`, the inhibition was 18.3% (inactive). Regarding `COc1ccc(C(O)(C2CCCCC2)C(CN2CCCC2)c2ccccc2)cc1` (stereo unspecified), the inhibition is 0.707% (inactive). Next, `Cc1ccccc1NC(=O)c1cc(S(=O)(=O)Nc2cccc(C(=O)O)c2)ccc1Cl`: 24.3% (inactive).

In the case of `Cc1nc2ccccc2c2oc(C(=O)NCC3CCCO3)cc12` (stereo unspecified), the inhibition is -16% (inactive). Next, `O=C(CN1C(=O)S/C(=C\c2ccccc2Cl)C1=O)NC1C=CS(=O)(=O)C1` (stereo unspecified): -2.51% (inactive). In the case of `O=C(CSc1nc(O)c(Cc2ccccc2)c(=O)[nH]1)Nc1nc2c(s1)CCCC2`, the inhibition was 40.8% (active). For the compound `CCCOC1CCCN(C(=O)c2cc(COc3cncc(Cl)c3)on2)C1` (stereo unspecified), the inhibition was 54.4% (active). Next, `O=C(NCc1ccccc1)C(c1cccnc1)N(C(=O)c1csnn1)c1ccc(F)cc1` (stereo unspecified): 1.7% (inactive); `COc1ccc(N/C=C(\C2OC(=O)c3ccccc32)[N+](=O)[O-])cc1` (stereo unspecified): 15.2% (inactive); `Cc1cccc(N2CCN(C(=O)c3cccc(N4C(=O)C5C6C=CC(C6)C5C4=O)c3)CC2)c1C` (stereo unspecified): -9.11% (inactive). Next, `O=C(Cc1ccc(Br)cc1)N1CCN(c2ccccn2)CC1`: 45.9% (active).

Consider `S=C(NCCc1ccccc1)N1CCCCC1`, for which the inhibition is 66.4% (active). On to `CC(=O)Nc1ccc(NC(=O)COc2ccc(-c3ccccc3)cc2)cc1`, for which the inhibition was 10.7% (inactive). Next, `COc1ccc(CNC(=O)c2ccc3oc(C(C)C)nc3c2)cc1`: 51.4% (active).

Consider `CCCc1c(C(=O)N/N=C(\C)CCc2ccc(OC)cc2)nnn1-c1nonc1N`, for which the inhibition is -11% (inactive). Next, `O=C(COC(=O)CNC(=O)c1ccccc1F)NCC(F)(F)F`: 16.2% (inactive); `O=c1c2c(nc3n1CCCCC3)sc1c(O)cccc12`: 20.9% (inactive).

Consider `CC(=O)c1c(C)oc2ccc(NS(=O)(=O)c3ccccc3)cc12`, for which the inhibition was -6.31% (inactive). The same measure for `O=C(c1ccc(F)cc1)N1CCCC(C(=O)N2CCCCC2)C1` (stereo unspecified): 4.46% (inactive).

As to `O=C(Nc1cccc(Cl)c1Cl)c1ccccc1NC(=O)C1CC=CCC1C(=O)O` (stereo unspecified), the inhibition is 35.7% (active).

Consider `O=C(Nc1cccc(-c2nc3ccccc3[nH]2)c1)c1ccc(C(=O)Nc2cccc(-c3nc4ccccc4[nH]3)c2)cc1`, for which the inhibition is 62.5% (active).

On to `Cc1ccccc1OCC(=O)Nc1nc(C)c(C(=O)N(C)C)s1`, for which the inhibition was 13.1% (inactive).

Take `O=C(Nc1ccccc1)Nc1nc2ccccc2s1`: the inhibition was 106% (active). As for `COc1ccc(OC)c(NC(=O)C2CCCN2S(=O)(=O)c2cccc3nsnc23)c1` (stereo unspecified), the inhibition was -4.24% (inactive). The same measure for `O=C(c1c(F)cccc1Cl)N1CCN(c2ccccn2)CC1`: -18.5% (inactive); for `CCCCCN(C(=O)CCC(=O)OCC(=O)NCc1ccc(OC)cc1)c1c(N)n(CCCC)c(=O)[nH]c1=O`: -10.9% (inactive).
